Test systems include SK-MEL-2 melanoma; EKVX NSCLC; SN12C renal; UO-31 renal; TK-10 renal; ACHN renal; CAKI-1 renal; A498 renal; CCRF-CEM leukemia; MOLT-4 leukemia.
Common to all, as to assay: NCI-60 one-dose screen, 48 h (100 = growth as untreated, 0 = no growth, -100 = all killed)
Settings in all cases: 10 µM unless noted

The panel holds about 83,000 compounds, 20% with a hit somewhere; the sample as a whole holds those more often.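 In brief: 96-well plates, 48 h treatment, single concentration, percent growth endpoint.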 Values without a mark were called inactive. Activity calls are given as the source filed them. The calls were made as follows: active = growth percent below 10; inactive = the rest.

Regarding `O=C1Nc2ccccc2/C1=C/C(=O)c1ccc(N2CCCC2)cc1`, the growth with SK-MEL-2 melanoma was 58.7%; with EKVX NSCLC, 76.1%; with SN12C renal, 15.6%; in the test with UO-31 renal it was 47.1%; in the test with TK-10 renal, 42.8%; in the test on ACHN renal it was 30.7%. Further, the growth in the test with CAKI-1 renal was 18.1%; with A498 renal, 65.8%; in the test on CCRF-CEM leukemia, 10.4%; in the test on MOLT-4 leukemia it was 3.55% (active).

Consider `COc1ccc(C2NC(=O)C(C#N)c3c2sc2c(F)cccc32)cc1` (stereo not given), for which the growth in the test on SK-MEL-2 melanoma is 60%; with EKVX NSCLC it was 62.8%; with SN12C renal, 61.5%; in the test on UO-31 renal, 36.8%; with TK-10 renal, 113%; in the test with ACHN renal, 43.6%. The growth with CAKI-1 renal is 40%; with A498 renal, 32.2%; in the test with CCRF-CEM leukemia, 44%; in the test on MOLT-4 leukemia, 49.1%.

Consider `COc1cc(NN=C(c2ccc(O)cc2)c2ccc(O)cc2)c([N+](=O)[O-])cc1[N+](=O)[O-]`, for which the growth is -70.2% (active) in the test on SK-MEL-2 melanoma; 108% in the test on EKVX NSCLC; 90.5% in the test with SN12C renal; -66.4% (active) in the test with UO-31 renal; 93.5% with TK-10 renal; 42.4% in the test with ACHN renal. In addition, the growth in the test with CAKI-1 renal was 97%; in the test with A498 renal, 125%; in the test on CCRF-CEM leukemia, 103%; in the test on MOLT-4 leukemia it was 94.6%.

As for `CC1(C)CC[C@]2(C(=O)O)CC[C@]3(C)C(=CC[C@@H]4[C@@]5(C)C/C(=C/c6ccco6)C(=O)C(C)(C)[C@@H]5CC[C@]43C)[C@@H]2C1`, the growth in the test on SK-MEL-2 melanoma was -69.3% [100 µM] (active); in the test with EKVX NSCLC it was -19.6% [100 µM] (active); with SN12C renal it was -52.3% [100 µM] (active); in the test with UO-31 renal it was -98.1% [100 µM] (active); in the test with TK-10 renal, -19.1% [100 µM] (active); in the test on ACHN renal it was -71.8% [100 µM] (active). The growth with CAKI-1 renal was -35% [100 µM] (active); in the test with A498 renal it was -42.5% [100 µM] (active); in the test with CCRF-CEM leukemia, 4.17% [100 µM] (active); with MOLT-4 leukemia it was 2.21% [100 µM] (active).

As for `O=[N+]([O-])c1cc([N+](=O)[O-])c(NN=C(c2ccc(O)cc2)c2ccc(O)cc2)cc1Cl`, the growth with SK-MEL-2 melanoma is -94% (active); with EKVX NSCLC, 38.8%; with SN12C renal, -78.6% (active); with UO-31 renal, -98.4% (active); in the test with TK-10 renal, -57% (active); in the test with ACHN renal, -62.7% (active). Further, the growth with CAKI-1 renal is 42.3%; with A498 renal, 73.4%; with CCRF-CEM leukemia, 82.1%; with MOLT-4 leukemia it was 53.4%.

With `CCCCN(CCCC)CC(O)c1ccc(OCc2ccccc2)c2ccccc12` (stereo not given), the growth with SK-MEL-2 melanoma was 99.4%; with EKVX NSCLC it was 75.5%; in the test with SN12C renal, 94.6%; in the test on UO-31 renal, 28.9%; with TK-10 renal, 78.2%; in the test with ACHN renal it was 71.7%. Moreover, the growth is 26.3% in the test on CAKI-1 renal, 97.2% with A498 renal, 72.7% in the test with CCRF-CEM leukemia and 15.8% in the test on MOLT-4 leukemia.

As to `Cc1ccc(S(=O)(=O)N/N=C2\CC3CCC2(C)C3(C)C)cc1` (stereo not given), the growth is 76.8% in the test on SK-MEL-2 melanoma; 105% with EKVX NSCLC; 93.5% in the test with SN12C renal; 86.4% in the test with UO-31 renal; 137% in the test with TK-10 renal; 102% with ACHN renal. The growth in the test with CAKI-1 renal was 78.5%; with A498 renal it was 105%; with CCRF-CEM leukemia it was 112%; in the test with MOLT-4 leukemia it was 111%.

In the case of `Cc1cc(-c2ccc(N=Nc3c(S(=O)(=O)O)cc4cc(S(=O)(=O)O)cc(N)c4c3O)c(C)c2)ccc1N=Nc1cc(S(=O)(=O)O)c2ccccc2c1O`, the growth with SK-MEL-2 melanoma was 111%; in the test with EKVX NSCLC, 81.1%; in the test with SN12C renal, 98.1%; in the test on UO-31 renal, 73.1%; in the test with TK-10 renal, 102%; in the test with ACHN renal it was 95.4%. Also, the growth is 78.9% in the test with CAKI-1 renal, 96.4% in the test on A498 renal, 106% in the test with CCRF-CEM leukemia and 102% with MOLT-4 leukemia.

Take `CCCC(NC(=O)OCc1ccccc1)C(=O)O` (stereo not given): the growth in the test with SK-MEL-2 melanoma is 128%; in the test on EKVX NSCLC, 96.5%; in the test on SN12C renal, 74.3%; in the test with UO-31 renal, 65.1%; in the test with TK-10 renal, 117%; with ACHN renal it was 108%. The growth in the test on CAKI-1 renal was 82.9%; in the test with A498 renal, 80%; in the test with CCRF-CEM leukemia it was 118%; in the test with MOLT-4 leukemia, 111%.

On to `COc1cc2c(c(OC)c1)C1c3cc(OC)ccc3NC(=O)N1CC2` (stereo not given), for which the growth with SK-MEL-2 melanoma was 45.5%; in the test on EKVX NSCLC, 91.9%; in the test with SN12C renal, 88.5%; in the test with UO-31 renal, 78.5%; with TK-10 renal it was 82.5%; in the test with ACHN renal it was 100%. Further, the growth with CAKI-1 renal is 77.8%; in the test with A498 renal it was 74.7%; in the test on CCRF-CEM leukemia, 88.2%; with MOLT-4 leukemia it was 72.9%.

Take `COc1ccc(NC(=S)NNc2ccc(-c3ccc(OC)c(OC)c3)nn2)cc1`: the growth in the test with SK-MEL-2 melanoma is 106%; in the test with EKVX NSCLC it was 104%; in the test with SN12C renal, 100%; in the test with UO-31 renal, 83.3%; in the test with TK-10 renal, 105%; in the test with ACHN renal, 102%. In addition, the growth in the test with CAKI-1 renal was 77%; in the test on A498 renal it was 83.4%; in the test with CCRF-CEM leukemia, 103%; in the test with MOLT-4 leukemia it was 96.3%.

As to `Cn1cc(-c2nnc(-c3cn(C)c4ncc(Br)cc34)s2)c2cc(Br)ccc21`, the growth with SK-MEL-2 melanoma is 101%; with EKVX NSCLC it was 69.2%; in the test on SN12C renal, 94.5%; with UO-31 renal, 79.8%; with TK-10 renal, 108%; with ACHN renal it was 94.2%. Further, the growth in the test on CAKI-1 renal is 73.9%; in the test with A498 renal, 52.6%; with CCRF-CEM leukemia, -27.5% (active); in the test with MOLT-4 leukemia it was 97.3%.

Values taken from PubChem BioAssay (NCI).
